Laboratory results as given in paper PMC6792352, “Limited Chemical Structural Diversity Found to Modulate Thyroid Hormone Receptor in the Tox21 Chemical Library” (Environmental Health Perspectives, 2019).
Structures can show the parent of a compound that is named as a salt.

system: thyroid hormone receptor (endogenous TRα and TRβ); design: species or system GH3-TRE-Luc (rat pituitary); GH3-TRE-Luc luciferase reporter, antagonist mode against 1 nM T3, loss of signal, qHTS; conditions: read-out: Average AC50 (uM) GH3-TRE-Antag; 24 h; antagonist

| Structure (SMILES) | AC50 [µM] |
| --- | --- |
| Cc1cc2c3c(c1)C(c1ccccc1)=N[C@@H](NC(=O)c1ccncc1)C(=O)N3CC2 [CI-1018] | 27.4 |
| Cc1nnc2n1-c1ccc(Cl)cc1C(c1ccccc1)=NC2 [Alprazolam] | 41.3 |
| O=C1Nc2ccc(Cl)cc2C(c2ccccc2)=NC1O (stereo not drawn) [Oxazepam] | > 50 |
| C[C@]12CC[C@H]3[C@@H](CCC4=CC(=O)CC[C@@H]43)[C@@H]1CC[C@@H]2OC(=O)CCc1ccccc1 [Nandrolone phenpropionate] | 19.5 |
| CN1C(=S)CN=C(c2ccccc2)c2cc(Cl)ccc21 [Sulazepam] | 43.6 |
| Cc1ncc2n1-c1ccc(Cl)cc1C(c1ccccc1F)=NC2 [Midazolam hydrochloride] | 32.8 |
